According to PubChem BioAssay (NCATS):
A number with no mark means an inactive call. Calls come from the whole dose curve; as a rule, active = well fitted activation curve with a large enough effect; inconclusive = small, poorly fitted or top-dose-only effect; inactive = flat fitted curve, though single readings scatter. Inconclusive results are not listed.

Assay: Cellular Toxicity (caspase-3) SK-N-SH (AID 661);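 note: cells exposed to compound for 16 hours; 0% = DMSO basal and 100% = 10 µM staurosporine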
Conditions: SK-N-SH caspase-3 activation, qHTS, DMSO as zero, staurosporine as full; series mostly up to 91.7 µM; caspase-3 activation: at the top concentration
Outline: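 Cells were seeded and incubated 5 hr at 37 °C, dosed with compound over a concentration range for 16 hr, then given Caspase-Glo 3/7 reagent for 1 hr at room temperature before luminescence reading.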

First: COc1ccc(C)cc1N
Second: COc1ccc(C(=O)Nc2ccccc2)cc1[N+](=O)[O-]
The “caspase-3 activation” value of the first is higher: 0.327% for the first, -0.259% for the second.

Compared with `CCc1ccc(C(c2ccc(CC)cc2)C(Cl)Cl)cc1`, `O=[N+]([O-])c1ccccc1Nc1ccccc1` is lower in “caspase-3 activation” value: 0.857% for the first, -1.96% for the second.

Going from `C=CC1CO1` (centres undefined) to `CCOC(=O)C1OC1c1ccccc1` (centres undefined), the “caspase-3 activation” value falls from 1.68% to 1.55%.

For `COc1cc(-c2ccc(N=C=O)c(OC)c2)ccc1N=C=O`, the “caspase-3 activation” value was -0.68%.

Assay: Cellular Toxicity (caspase-3) H-4-II-E (AID 663);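 note: cells exposed to compound for 16 hr before readout; 0% = DMSO basal and 100% = 100 µM tamoxifen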
Conditions: H-4-II-E rat hepatoma; Potency: caspase-3 activation; series mostly up to 92.2 µM; caspase-3 activation: at the top concentration
Outline: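 Caspase 3/7 activation measured by luminescent aminoluciferin substrate cleavage after 16 hr compound treatment of H-4-II-E cells in complete medium. Increase normalized between DMSO (basal) and 100 uM tamoxifen (100%); Hill-equation AC50 from concentration-response.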

Going from `Nc1cnn([C@@H]2O[C@H](CO)[C@@H](O)[C@H]2O)c(=O)n1` to `CCOC(=O)C1OC1c1ccccc1` (centres undefined), the “caspase-3 activation” value falls from 0.971% to 0.181%.

First: CCCCCCCCOc1ccc(C(=O)O)cc1
Second: CCCCOC(=O)COc1ccc(Cl)cc1Cl
The “caspase-3 activation” value of the first is higher: 1.22% for the first, 0.418% for the second.

First: C/C(Cl)=C/CCl
Second: CCC(Cl)CC(Cl)C(Cl)C(Cl)C(Cl)C(C)Cl (centres undefined)
The “caspase-3 activation” value of the first is higher: 0.602% for the first, -0.843% for the second.

Compared with `CCCCNCC`, `CCN(CC)c1ccc2c(C)cc(=O)oc2c1` is higher in “caspase-3 activation” value: -0.916% for the first, 1.47% for the second.

First: O=c1[nH]ncc2ccccc12
Second: c1ccc2c(c1)ccc1ccccc12
The “caspase-3 activation” value of the first is lower: 0.555% for the first, 2.14% for the second.

First: c1ccc(COCc2ccccc2)cc1
Second: O=[N+]([O-])c1ccccc1Nc1ccccc1
The “caspase-3 activation” value of the first is higher: 0.705% for the first, -0.121% for the second.

Going from `O=[N+]([O-])c1cccc(I)c1` to `Cc1ccc(C(=O)O)cc1[N+](=O)[O-]`, the “caspase-3 activation” value falls from 1.11% to 0.117%.

First: Nc1ccc2c(c1)C(=O)c1ccccc1C2=O
Second: Nc1ccc(N=Nc2ccccc2)c(N)c1
The “caspase-3 activation” value of the first is lower: -5.22% for the first, -4.47% for the second.

Going from `c1ccncc1` to `CC(=O)Nc1cccc(C)c1`, the “caspase-3 activation” value rises from 0.265% to 0.512%.

Going from `CC(=O)OC1CC(C)OC(C)O1` (centres undefined) to `C=CC1CO1` (centres undefined), the “caspase-3 activation” value falls from 0.479% to 0.219%.

Compared with `COc1ccc(C)cc1N`, `COc1ccc(C(=O)Nc2ccccc2)cc1[N+](=O)[O-]` is lower in “caspase-3 activation” value: 0.613% for the first, 0.464% for the second.
